Out of some 1,100 compounds screened, about 70 (6%) were called active. Inconclusive results (about 22%) are left out. Calls follow the shape of the dose curve; as a rule, active = well fitted curve in the direction sought with a large enough effect; inconclusive = small, poorly fitted or top-dose-only effect, or another doubt; inactive = no such curve, though single readings can be large or run the other way. The list comes from a sample in which actives are over-represented; it also holds similar structures and randomly drawn compounds.
Biological target: Polyunsaturated fatty acid lipoxygenase ALOX12 (Homo sapiens) (UniProt P18054)
Sequence (P18054 whole entry, looked up): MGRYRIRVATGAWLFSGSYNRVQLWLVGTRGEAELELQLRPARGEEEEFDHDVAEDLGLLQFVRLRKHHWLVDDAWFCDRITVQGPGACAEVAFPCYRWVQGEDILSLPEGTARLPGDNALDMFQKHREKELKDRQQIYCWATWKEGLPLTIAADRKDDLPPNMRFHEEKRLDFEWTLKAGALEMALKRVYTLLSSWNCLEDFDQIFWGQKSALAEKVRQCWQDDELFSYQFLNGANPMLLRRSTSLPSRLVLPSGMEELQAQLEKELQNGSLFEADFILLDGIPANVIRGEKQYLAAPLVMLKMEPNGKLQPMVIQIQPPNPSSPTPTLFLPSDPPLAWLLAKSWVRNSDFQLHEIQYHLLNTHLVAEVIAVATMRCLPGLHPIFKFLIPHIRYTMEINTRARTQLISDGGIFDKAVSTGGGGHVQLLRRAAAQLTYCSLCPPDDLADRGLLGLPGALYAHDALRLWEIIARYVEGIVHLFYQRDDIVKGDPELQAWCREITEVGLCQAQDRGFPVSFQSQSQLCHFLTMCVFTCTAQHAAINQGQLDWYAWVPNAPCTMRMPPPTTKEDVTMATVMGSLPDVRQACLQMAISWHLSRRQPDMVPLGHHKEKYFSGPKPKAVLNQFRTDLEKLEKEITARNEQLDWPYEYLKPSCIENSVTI
Assay: Confirmatory qHTS assay for inhibitors of human arachidonate 12S-lipoxygenase (ALOX12): Round 2
Conditions: purified human 12-LOX, xylenol orange absorbance; series mostly up to 125 µM
Text: Assay Provider: Theodore R. Holman Ph.D. University of California, Santa Cruz, California Human lipoxygenase 12hLO is a member of the closely related lipoxygenase family of enzymes which catalyze the site-specific oxidation of arachidonic acid to various hormone precursor molecules and as such is a candidate for drug development in a variety of disease areas, such as cancer and inflammation. Inhibition of 12hLO activity was screened by utilizing arachidonic acid as a substrate. The extent of hydroperoxide product formation was measured by a secondary chromogenic reaction in which xylenol orange (XO, Sigma-Aldrich, cat. number 39,818-7) reacts with the ferric ions produced from the reaction between the hydroperoxide and ferrous ions. The Fe (III)-XO complex is characterized with red-shifted absorbance at 560 nm. A purified preparation of human 12hLO was supplied by Dr. Holman laboratory, University of California, Santa Cruz.
PROTOCOL TABLE SEQUENCE No. (e.g., 1, 2, 3, etc.); […] (e.g., Cells, Incubation, Reagent, etc.); VALUE; DESCRIPTION 1; Enzyme; 3 uL; 150 nM 12hLO enzyme solution dispensed in 1536-well Greiner black, clear bottom plates. 2; Compound; 23 nL; compounds and controls were added. 3; Incubate; 15 min; room temperature. 4; Substrate; 1 uL; 40 uM arachidonic acid (final concentration). 5; Incubate; 30 min; room temperature. 6; Reagent; 4 uL; Fe-XO solution was added to each well. 7; Incubation; 30 min; room temperature 8; Detector; absorbance; Read 1 at 405 nm absorbance using ViewLux (PerkinElmer) CCD imager. 9; Detector; absorbance; Read 2 at 573 nm absorbance using ViewLux (PerkinElmer) CCD imager. NOTES (numbers refer to sequence above) 1; 150 nM 12hLO (final concentration) in buffer solution (25 mM Hepes, 0.01% Triton X-100, pH 7.0) was dispensed in columns 1, 2, 5-48. Column 1 is neutral (100% activity). Buffer only was dispensed in columns 3 and 4 as no enzyme negative controls. The plates were covered with metal lids with gas-exchange holes. 2; Compounds were pin transferred via a Kalypsys Pin Tool (Wako USA) in column 5 - 48. Control compound was transferred in column 2, titration of nordihydroguaiaretic acid (NDGA, Sigma-Aldrich, N5023) with top concentration of 20 mM in DMSO then 1:3 dilution in duplicate. Dilution factor of 23 nL into 4 uL final assay volume. 3; Covered assay plates were incubated for 15 min at room temperature. 4; Substrate was added to start the reaction; 40 uM arachidonic acid (Sigma-Aldrich, St. Louis, MO) was dispensed throughout the plate. 6; Chromogenic detection reagent solution (divalent iron/xylenol orange, Fe-XO) was added to each well: 200 uM xylenol orange, 300 uM ferrous ammonium sulfate prepared freshly in 50 mM sulfuric acid. 8, 9; Two absorbance readouts were obtained at 405 nm and at 573 nm using a ViewLux high-throughput CCD plate imager (PerkinElmer). The 573 to 405 (Read 2 / Read 1) absorbance ratio was used to compute reaction progress.
Potency is read from the fitted curve at half-maximal effect.

Potency, active:
CC(=O)NCc1cc(Cl)c2cccnc2c1O 1.93 µM
CC(=O)NC(c1cccs1)c1cc(Cl)c2cccnc2c1O (stereo not drawn) 3.06 µM
O=C(c1cc(-c2ccco2)nn1-c1cccc(Cl)c1)N1CCCCC1 9.68 µM
O=[S+]([O-])(Nc1ccc(N2CCNCC2)cc1)c1ccc(NCc2ccc(Cl)cc2O)cc1 21.7 µM
CCOC(=O)Cn1c(=O)n(-c2ccccc2OC)c2nc(-c3ccccc3F)nc(C(N)=O)c21 11 µM
CC(=O)NC1(C)CCN(Cc2cnc(-c3ccccc3OCc3ccccc3)s2)CC1 4.47 µM

Potency, inactive:
Cc1ccc2nc(C3CCCN(Cc4ccccc4)C3)[nH]c(=O)c2c1 (stereo not drawn)
O=C1Nc2ccccc2CN(C/C=C/c2ccccc2)C12CCNC2 (stereo not drawn)
OCC1CN(Cc2ccc(Cl)cc2)CC12CCNCC2 (stereo not drawn)
Cc1n[nH]c(C)c1CN1CCC2(CC1)CCN(C1CCOCC1)CC2CO (stereo not drawn)
COc1ccc(CN2CCCC23Cc2ccccc2CNC3=O)c(O)c1 (stereo not drawn)
CC(C)C(=O)N1Cc2ccccc2CC2(CCCCN2CC2CCNC2)C1 (stereo not drawn)
CN1CC(=O)N(C2CCCNCC2)Cc2c(NCc3cccs3)ncnc21 (stereo not drawn)
O=C(c1ccccc1F)N1CCn2c(nnc2C2CCNCC2)C1
CCOC(=O)c1c(NC(=O)CSc2nnnn2-c2ccc(OC)cc2)sc(C)c1C
CN(C)CCCC(=O)N1Cc2ccccc2CC2(CCCCN2Cc2ccccc2)C1 (stereo not drawn)
CCc1nc2c(c(-c3ccc(OC)cc3)n1)CCN(Cc1ccc(OC)cc1)CC2
CC(=O)Nc1ccc(CN2CCC(c3nc4ccc(C)cc4c(=O)[nH]3)CC2)cc1
CN1CC(=O)N(C2CCNCC2)Cc2c1ncnc2N1CCc2ccccc2C1
CC(C)Nc1oc(-c2cccc3ccccc23)nc1C#N
CN1CC(=O)N(C2CCNCC2)Cc2c(NCCc3cccc(F)c3)ncnc21
Cc1cccc(CN2CCN(Cc3nc(-c4ccco4)oc3C)C(C)C2=O)c1 (stereo not drawn)
COc1ccc(-c2nc(C3CC3)nc3c2CN([S+](=O)([O-])c2ccccc2)CC3)cc1
CCCCc1ncc(-c2nccn2C2CCNC2)[nH]1 (stereo not drawn)
O=C1NCc2ccccc2CC12CCN(Cc1c(F)cccc1F)C2 (stereo not drawn)
NCc1ccccc1-c1ccc(O)cc1
COc1cccc(N2C(=O)NC(=NC3CCCCC3)C23CCCN(C(=O)c2ccccc2)C3)c1 (stereo not drawn)
COCCNC(=O)c1cc(C2CC2)nc2onc(C3CCCN3)c12 (stereo not drawn)
